# How the values were obtained:
# Test in all cases: Euclidean distance of Cell Painting phenotypic profile (signed KS, 77 features) to DMSO centroid (dimensionless distance); higher = stronger phenotypic change vs DMSO (phenoactivity)
# Conditions in all cases: 48 h; 5 or 10 uM (library dependent)
# 786-O = tested on: 786-O
# Outline: (§1)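 Library compounds were applied at 10 or 5 uM, depending on the library, with 0.1% DMSO final, for 48 h to five cancer lines and a healthy fibroblast line. After staining, cells were imaged confocally at 20X across 9 fields per well, and Harmony extracted 77 features, each scored as a signed Kolmogorov-Smirnov statistic against vehicle wells on the same plate. Phenoactivity is the Euclidean distance between each profile and the median vehicle profile, with profiles first plate-position corrected, correlation-weighted and averaged over replicates at the top dose.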
# A549 = tested on: A549
# Outline: as §1
# FB = tested on: FB
# Outline: as §1
# HEPG2 = tested on: HEPG2
# Outline: as §1
# OVCAR4 = tested on: OVCAR4
# Outline: as §1
# DU145 = tested on: DU145
# Outline: as §1
SMILES,Euclidean distance (786-O),Euclidean distance (A549),Euclidean distance (FB),Euclidean distance (HEPG2),Euclidean distance (OVCAR4),Euclidean distance (DU145)
C=CC[C@]1(O)CC[C@H]2[C@@H]3CCC4=CC(=O)CCC4=C3C=C[C@@]21C [Altrenogest],1.11,2.59,1.16,0.983,1.02,
CCN1C[C@]2(OC(=O)c3ccccc3NC(C)=O)CC[C@H](OC)[C@@]34[C@@H]2C[C@@H]([C@@H]13)[C@@]1(O)C[C@H](OC)[C@H]2C[C@@H]4[C@]1(O)[C@H]2OC [Lappaconitine],0.914,0.59,1.1,0.579,1.35,
COc1cc(C)[nH]c(=O)c1CNC(=O)c1c(C)n([C@H](C)C2CCN(CC(F)(F)F)CC2)c2ccccc12,1.35,1.09,1.42,0.588,0.987,
O=C([O-])C(Cl)Cl.[Na+] [Sodium dichloroacetate (DCA)],0.79,0.753,0.681,0.496,1.4,0.544
